For 28 compounds, outcome and AC50 results are on record in PubChem BioAssay (EPA / NIEHS).

Each structure is given as a SMILES string. Several values for one entry are separate records, joined by “and”; a condition that tells them apart may be missing. Identical values can stand only once. Results filed as inconclusive are left out. A structure can be active in one record and inactive in another. Activity calls are given as the source filed them. How the source made its calls: active means hit-call score of the fitted dose curve at least 0.9, where 1 is the maximum; inconclusive means response in the unintended direction; inactive means score below 0.9.

As a reminder, the AC50 is the concentration giving half of the maximal activity seen.

Assay [1] can be described thus: ATG_XTT_Cytotoxicity: Cytotoxicity Assessment in the Attagene TRANS-FACTORIAL HepG2 Assay (AID 2283584). The essentials:
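Viability endpoint from XTT after 24 h chemical exposure of reporter-transfected human HepG2 liver cells; signal loss fitted relative to DMSO negative control.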

The nature of assay [2]: TOX21_p53_BLA_p2_viability: Viability Assessment in the Tox21 HCT-116 p53 Agonism Beta-lactamase Assay, Phase 2 (AID 2283591).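 Further: compound exposure lasted 16 h at 37 °C; actives lower the ATP signal meaning cytotoxicity.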 The essentials: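 Cytotoxicity readout: CellTiter-Glo ATP luminescence, 30 min at room temperature, after the beta-lactamase read. Cells were HCT116 exposed 16 h at 37C to compounds pin-transferred at 217-fold dilution from DMSO stocks.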
The target of assay [3] is Cellular tumor antigen p53 (Homo sapiens) (UniProt P04637). As to the kind of experiment: TOX21_p53_BLA_p2_ratio: Tox21 HCT-116 p53 Agonism Beta-lactamase Assay, Ratio, Phase 2 (AID 2283592). The essentials:
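Gain-of-signal p53 agonism was scored from the beta-lactamase FRET ratio (460/530 nm, 405 nm excitation) in HCT116 cells treated 16 h at 37C, 5% CO2, with DMSO serving as negative control and baseline.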

Assay [4] in a line: TOX21_p53_BLA_p3_viability: Viability Assessment in the Tox21 HCT-116 p53 Agonism Beta-lactamase Assay, Phase 3 (AID 2283593).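 Further: cells exposed to compound for 16 h before reading.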 The essentials: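 Cellular ATP was quantified by CellTiter-Glo luminescence, read after 30 min at room temperature. Beforehand, HCT116 cells (4000/well) received compound 5 h post-seeding, 217-fold diluted from DMSO, then incubated 16 h at 37C.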
The target in assay [5] is Cellular tumor antigen p53 (Homo sapiens) (UniProt P04637). As to the kind of experiment: TOX21_p53_BLA_p3_ratio: Tox21 HCT-116 p53 Agonism Beta-lactamase Assay, Ratio, Phase 3 (AID 2283596). The essentials: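 HCT116 p53-bla cells (4000/well) given compound in DMSO (217-fold dilution) after 5 h, incubated 16 h at 37C. CCF4-AM substrate 2 h at room temperature; 460/530 nm emission ratio, gain fitted against DMSO.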
Cellular tumor antigen p53 (Homo sapiens), sequence (P04637 whole entry, looked up): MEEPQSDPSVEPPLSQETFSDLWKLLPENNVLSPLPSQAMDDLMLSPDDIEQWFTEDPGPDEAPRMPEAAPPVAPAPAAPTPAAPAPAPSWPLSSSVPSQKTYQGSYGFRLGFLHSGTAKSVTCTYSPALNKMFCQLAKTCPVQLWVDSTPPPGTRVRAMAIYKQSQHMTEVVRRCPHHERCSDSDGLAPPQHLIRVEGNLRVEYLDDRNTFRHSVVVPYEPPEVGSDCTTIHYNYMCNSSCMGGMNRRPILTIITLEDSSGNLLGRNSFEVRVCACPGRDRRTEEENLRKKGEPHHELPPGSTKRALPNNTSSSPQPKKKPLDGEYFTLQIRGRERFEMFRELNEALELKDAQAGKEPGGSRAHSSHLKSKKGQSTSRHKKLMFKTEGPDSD

Assay [6] is described as follows: TOX21_p53_BLA_p4_viability: Viability Assessment in the Tox21 HCT-116 p53 Agonism Beta-lactamase Assay, Phase 4 (AID 2283597).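 Further: hits lower the luminescence signal meaning cytotoxicity.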 The essentials:
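Following a 16 h exposure at 37C, the treated HCT116 wells were first read for the FRET ratio. They were then lysed with CellTiter-Glo, and ATP luminescence was recorded after 30 min at room temperature.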

The target of assay [7] is Cellular tumor antigen p53 (Homo sapiens) (UniProt P04637). The assay is described as follows: TOX21_p53_BLA_p5_ratio: Tox21 HCT-116 p53 Agonism Beta-lactamase Assay, Ratio, Phase 5 (AID 2283599). The essentials: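 Beta-lactamase reporter ratio (blue 460 nm over green 530 nm, 405 nm excitation) after 2 h CCF4-AM loading, in HCT-116 cells exposed 16 h at 37 C to compounds pinned at 217-fold dilution. Increases relative to DMSO baseline scored.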

The nature of assay [8]: TOX21_p53_BLA_p5_viability: Viability Assessment in the Tox21 HCT-116 p53 Agonism Beta-lactamase Assay, Phase 5 (AID 2283600). The essentials: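 After the 460/530 nm beta-lactamase measurement, the wells received an ATP-detection luciferase reagent; signal was read 30 min later at RT. Compound treatment lasted 16 h on cells pre-incubated 5 h post-seeding.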

With `CCOP(=S)(OCC)SCn1nnc2ccccc2c1=O`, the outcome in assay [1], in assay [2], in assay [3], in assay [4], in assay [5] and in assay [6] was inactive. The result in assay [7] and in assay [8] was inactive.
As to `O=NN1CCCC1`, the call in assay [2], in assay [3], in assay [4], in assay [5], in assay [7] and in assay [8] was inactive.
As to `CCCCN(CC)C(=O)SCCC`, the call in assay [2], in assay [3], in assay [4], in assay [5], in assay [6] and in assay [7] was inactive. In addition, in assay [8], the compound was classed as inactive.
Turning to `CCCCc1ccc(O)cc1`, the result in assay [1], in assay [3], in assay [5], in assay [6] and in assay [7] was inactive.
Consider `CCCCOCCOP(=O)(OCCOCCCC)OCCOCCCC`, for which the compound was called inactive in assay [1], in assay [2], in assay [3], in assay [4], in assay [6] and in assay [8].
With `c1ccc2c(c1)sc1ccccc12`, the outcome in assay [1], in assay [2], in assay [3], in assay [4], in assay [5] and in assay [6] was inactive. In addition, the outcome in assay [7] and in assay [8] was inactive.
Take `O=c1[nH]c2ccccc2c(=O)o1`: the compound was called inactive in assay [1], in assay [3], in assay [5], in assay [6], in assay [7] and in assay [8].
With `CC1(C)CN=C(NN=C(/C=C/c2ccc(C(F)(F)F)cc2)/C=C/c2ccc(C(F)(F)F)cc2)NC1`, the result in assay [1] and in assay [6] was inactive. Further, the AC50 in assay [2] is 14.7 µM (active); in assay [3], 20.6 µM (active); in assay [4] it was 31.6 µM (active); in assay [5], 39.5 µM (active); in assay [7], 44.7 µM (active); in assay [8] it was 46.1 µM (active).
On to `CCN(CC)C1CCCCC1`, for which the result in assay [3], in assay [4], in assay [5], in assay [7] and in assay [8] was inactive.
With `COP(=O)(O)OC`, the outcome in assay [1], in assay [2], in assay [3], in assay [4] and in assay [5] was inactive. In assay [8], the AC50 is 85.6 µM (active).
As for `C/C(=N\NC(=O)Nc1cc(F)cc(F)c1)c1ncccc1C(=O)O`, the result in assay [1], in assay [2], in assay [3], in assay [4], in assay [5] and in assay [8] was inactive.
As to `FC(F)(F)c1ccc(Cl)cc1`, the compound was classed as inactive in assay [1], in assay [3], in assay [4], in assay [5] and in assay [7].
As to `O=C(CBr)OCc1ccccc1`, the call in assay [1], in assay [2], in assay [3], in assay [5] and in assay [8] was inactive.
As for `NNC(N)=S`, the compound was classed as inactive in assay [1], in assay [2], in assay [3], in assay [4], in assay [5] and in assay [6]. Moreover, the outcome in assay [7] was inactive.
For the compound `C=CC(=O)OCC(CC)(COC(=O)C=C)COC(=O)C=C`, the compound was classed as inactive in assay [1], in assay [3], in assay [5] and in assay [7]. Besides, the AC50 in assay [2] was 46.1 µM (active) and 95.1 µM (active); in assay [3], 86.6 µM (active); in assay [4], 69.2 µM (active) and 16.2 µM (active); in assay [6] it was 75.7 µM (active) and 97.1 µM (active); in assay [8] it was 85.1 µM (active) and 89.1 µM (active).
On to `O=P(OCC(Br)CBr)(OCC(Br)CBr)OCC(Br)CBr` (configuration not stated), for which the outcome in assay [1], in assay [2], in assay [3], in assay [4], in assay [6] and in assay [8] was inactive. For the same compound, the AC50 in assay [3] was 80.2 µM (active); in assay [5], 75.3 µM (active) and 86.9 µM (active); in assay [7], 66.9 µM (active) and 74.7 µM (active).
Consider `CC(=O)CCc1ccc2c(c1)OCO2`, for which the result in assay [1], in assay [3], in assay [5], in assay [7] and in assay [8] was inactive.
With `CC1=C(C(=O)Nc2ccccc2)S(=O)(=O)CCO1`, the outcome in assay [1], in assay [2], in assay [6] and in assay [8] was inactive. The AC50 in assay [3] is 22.1 µM (active); in assay [7], 15.8 µM (active).
As to `CCOP(=S)(NC(C)C)Oc1ccccc1C(=O)OC(C)C` (configuration not stated), the compound was called inactive in assay [1], in assay [2], in assay [3], in assay [4], in assay [7] and in assay [8]. Further, the AC50 in assay [6] was 33.5 µM (active).
Turning to `CCOP(=S)(S)OCC`, the call in assay [1], in assay [2], in assay [3], in assay [5], in assay [6] and in assay [8] was inactive.
For the compound `CNC(=O)Oc1ccc(N(C)C)c(C)c1`, the outcome in assay [3], in assay [5], in assay [7] and in assay [8] was inactive.
With `O=[N+]([O-])c1cc(Cl)ccc1Cl`, the call in assay [1] was inactive.
With `Cc1ccc2c(c1N)C(=O)c1ccccc1C2=O`, the result in assay [1], in assay [2], in assay [3], in assay [4], in assay [5] and in assay [6] was inactive. Besides, the outcome in assay [7] and in assay [8] was inactive.
`CC(C)Nc1ccc(Nc2ccccc2)cc1`: the call in assay [1], in assay [3], in assay [4] and in assay [8] was inactive. Further, the AC50 was 46.1 µM (active) and 45.9 µM (active) and 23 µM (active) in assay [2]; 14.6 µM (active) and 23.1 µM (active) in assay [3]; 66.1 µM (active) and 76.4 µM (active) and 31.5 µM (active) in assay [5]; 46.1 µM (active) and 45.9 µM (active) and 19.2 µM (active) in assay [6]; 66.4 µM (active) and 78.4 µM (active) and 24 µM (active) in assay [7].
For the compound `COC(N)=O`, the outcome in assay [1], in assay [2], in assay [3], in assay [4], in assay [6] and in assay [7] was inactive.
For the compound `O=S(=O)(c1ccc(O)cc1)c1ccc(O)cc1`, the compound was called inactive in assay [1], in assay [2], in assay [3], in assay [4], in assay [5] and in assay [6]. Besides, in assay [8], the outcome was inactive.
With `Cc1c([N+](=O)[O-])cc2c(c1[N+](=O)[O-])C(C)(C)CC2(C)C`, the result in assay [1], in assay [3], in assay [5] and in assay [8] was inactive.
In the case of `CO/N=C(/C(=O)OC)c1ccccc1COc1ccccc1C`, the compound was classed as inactive in assay [1], in assay [2], in assay [4], in assay [5], in assay [6] and in assay [7]. Also, the compound was classed as inactive in assay [8]. Also, the AC50 in assay [3] is 27.1 µM (active).
